This note sets out measurements from PubChem BioAssay (NCI).

About 83,000 compounds went through this panel and 20% of them were active in at least one assay; those are over-represented in the sample as a whole.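 The test compound was applied at a single concentration to cells in 96-well plates for 48 hours, and percent growth was recorded.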 A number with no mark means an inactive call. The source made the active and inactive calls. Rule for the calls: active = growth percent below 10; inactive = the rest.

The test system of the first experiment is NCI/ADR-RES ovarian. In words: NCI-60 one-dose screen, 48 h (100 = growth as untreated, 0 = no growth, -100 = all killed). As to conditions: 10 µM unless noted.
`CC(Sc1nc2ccccc2c(=O)n1CCc1ccc(S(N)(=O)=O)cc1)C(=O)Nc1ccc(Cl)cc1` (stereo not drawn): the growth was 77.3%.

`CC1=CCC(OC(=O)C(C)(O)CCC(O)(C(=O)OC2(C)C=CC(O)(C(C)C)CC2)C(C)C)(C(C)C)CC1` (stereo not drawn): the growth is 108%.

In the case of `ClC1=C(Br)C(Br)(Br)C(=C(Br)Br)C1(Br)Br`, the growth was 110%.

In the case of `C=C1C(=O)O[C@H]2[C@H]1CC/C(CNC(=O)C(C)c1ccc(CC(C)C)cc1)=C\CC[C@@]1(C)O[C@@H]21` (stereo partly drawn), the growth was 55.3%.

On to `CCCCCN1C=C/C(=C\C(=O)N2CCCc3ccccc32)c2ccccc21`, for which the growth is 107%.

In the case of `N#Cc1cc(-c2nc3ccccc3s2)c(=O)n(NS(=O)(=O)c2ccccc2)c1N`, the growth was 105%.

With `CCCOc1ccc(/C=N/Nc2cc(C)nc3ccc(Cl)cc23)cc1`, the growth was 82.4%.

Take `Cc1cccc(NC(=O)Nc2ccc(-n3cnc4cc(-c5ccc(O)cc5)ccc43)cc2)c1`: the growth was 39.5%.

For the compound `O=c1c2c(c(=O)n1O)c1c3ccc[nH]c3nc1c1nc3[nH]cccc3c12`, the growth was 89.6%.

As to `O=C(CNCCN1CCOCC1)N1c2cccc3cccc(c23)N(C(=O)CNCCN2CCOCC2)C1c1cn(-c2ccccc2)nc1-c1cccc([N+](=O)[O-])c1`, the growth was 87.7%.

As to `O=Cc1cc2ccccc2nc1Oc1ccc(C(F)(F)F)cc1`, the growth was 92.9%.

On to `COc1ccc(C(=O)/C=C/c2cc3ccccc3n3nnnc23)cc1`, for which the growth was 113%.

Turning to `CN1CCN(C(=O)[C@]23CCC(C)(C)C[C@H]2C2=CC[C@@H]4[C@@]5(C)C/C(=C/c6cccnc6)C(=O)C(C)(C)[C@@H]5CC[C@@]4(C)[C@]2(C)CC3)CC1`, the growth is 59.1%.

For `CCN(CC)c1ccc(/C=N/NC(=O)CSc2nc3ccccc3c(=O)n2CCc2ccc(S(N)(=O)=O)cc2)c(O)c1`, the growth was 82.6%.

As for `CCCCCCNC(=O)Nc1ccc2cc3ccc(NC(=O)NCCCCCC)cc3nc2c1`, the growth was 100%.

Regarding `CCNC(=O)Oc1ccc(/C(=C(\C)c2ccccc2)c2ccc(OCCN(CC)CC)cc2)cc1`, the growth is 85%.

Turning to `CC/C(=C\c1ccc(OC)cc1)C(=O)c1ccc(OC)cc1`, the growth is 86.7%.

Take `CCc1ccc(CNc2ccc(N3CCOCC3)c(C(=O)O)c2)cc1`: the growth is 98.6%.

Consider `Cc1ccc(NS(=O)(=O)c2ccc(-c3cnc(C4CC4)o3)cc2)cc1C(F)(F)F`, for which the growth is 43.3%.

In the case of `C/C(=N\NC(=O)CSc1nc2ccccc2c(=O)n1CCc1ccc(S(N)(=O)=O)cc1)c1ccccn1`, the growth was 74.4%.

On to `C=C(CBr)[C@@H]1CC[C@]2(COC(C)=O)CC[C@]3(C)[C@H](CC[C@@H]4[C@@]5(C)CCCNC(C)(C)[C@@H]5CC[C@]43C)[C@@H]12`, for which the growth is 48.9%.

Regarding `COc1ccc(C(=O)Nc2cccc(C3CCc4c(cc(OC)c(OC)c4OC)O3)c2)cc1` (stereo not drawn), the growth was 38.5%.

As to `N=C(N)c1ccc(OCCCCCCCCCCOc2ccc(C(=N)N)cc2)cc1`, the growth was 87.1%.

As for `COc1cc2nc(-c3ccc(Cl)cc3)cc(OCCCN3CCOCC3)c2cc1OC`, the growth was 44.6%.

For `Brc1ccc2[nH]cc(-c3cncn3CCc3ccccc3)c2c1`, the growth is 49.6%.

A further experiment deals with T-47D breast. The experiment is described as above. The note with it: 10 µM unless noted.
For the compound `N/C(=N\C(N)=N\c1nc2ccccc2s1)c1cccc(Cl)c1`, the growth was 46.9%.

`CCOC(=O)[C@@H](C)C[C@H](Cc1ccccc1)NC(=O)c1csc([C@@H](C[C@H](C(C)C)N(C)C(=O)[C@@H](NC(=O)[C@H]2C[C@H](O[Si](C)(C)C(C)(C)C)CCN2C)C(C)C)OC(C)=O)n1`: the growth was 37% [9.25 µM].

For the compound `COC(=O)/C=C1\S/C(=N\NC(=O)c2cc3ccc2/C=C\c2ccc(cc2)/C=C\3)N(c2ccccc2)C1=O`, the growth was -38.2% (active).

Take `NNC(=O)c1ccc(-n2nc(-c3ccccc3)c3ccccc32)cc1`: the growth was 38.1%.

Consider `NC(=NCCCOc1ccc(F)cc1)Nc1ccc(I)cc1`, for which the growth was 28.2%.

As for `N#CC1C(C#N)C(C(=O)c2ccc(Br)cc2)N2c3ccccc3C=CC12` (stereo not drawn), the growth was 49.3%.

Turning to `CCN1C(=O)/C(=C/C(=O)OC)S/C1=N\NC(=O)c1cc2ccc1/C=C\c1ccc(cc1)/C=C\2`, the growth is 94.2%.

For the compound `COc1ccccc1/C=C1\Oc2cc(OCCN3CCCC3)ccc2C1=O`, the growth was 90.1%.

With `Cc1cc2nc3c4ccc(Br)cc4n(CCN(C)C)c3nc2cc1C`, the growth was 21.6%.

As for `C/C(=N\Nc1cc(C)nc2ccc(Br)cc12)c1ccc([N+](=O)[O-])cc1`, the growth is 62%.

Turning to `COc1cc(C2C3CC4CCCC[C@H]4N3[C@@]3(C(=O)Nc4cc(Cl)ccc43)C2C(=O)c2nc3ccccc3[nH]2)cc(OC)c1OC` (stereo partly drawn), the growth is 36.3%.

Take `O=C1OC(Cc2ccccc2)C1c1ccccc1` (stereo not drawn): the growth was 93.7%.

Regarding `CC(Oc1ccc(C(=O)O)cc1C(F)(F)F)c1ccc(Oc2ccccc2)cn1` (stereo not drawn), the growth is 100%.

For `CC(Sc1nc2ccccc2c(=O)n1CCc1ccc(S(N)(=O)=O)cc1)C(=O)Nc1ccc(Cl)cc1` (stereo not drawn), the growth is 67.6%.

On to `CC1=CCC(OC(=O)C(C)(O)CCC(O)(C(=O)OC2(C)C=CC(O)(C(C)C)CC2)C(C)C)(C(C)C)CC1` (stereo not drawn), for which the growth was 93.9%.

On to `ClC1=C(Br)C(Br)(Br)C(=C(Br)Br)C1(Br)Br`, for which the growth was 73.6%.

In the case of `C=C1C(=O)O[C@H]2[C@H]1CC/C(CNC(=O)C(C)c1ccc(CC(C)C)cc1)=C\CC[C@@]1(C)O[C@@H]21` (stereo partly drawn), the growth is -46.3% (active).

For `CCCCCN1C=C/C(=C\C(=O)N2CCCc3ccccc32)c2ccccc21`, the growth is 68.2%.

As for `N#Cc1cc(-c2nc3ccccc3s2)c(=O)n(NS(=O)(=O)c2ccccc2)c1N`, the growth is 94.5%.

Regarding `CCCOc1ccc(/C=N/Nc2cc(C)nc3ccc(Cl)cc23)cc1`, the growth is 45.9%.

In the case of `Cc1cccc(NC(=O)Nc2ccc(-n3cnc4cc(-c5ccc(O)cc5)ccc43)cc2)c1`, the growth is 4.01% (active).

Turning to `O=c1c2c(c(=O)n1O)c1c3ccc[nH]c3nc1c1nc3[nH]cccc3c12`, the growth was 60.7%.

For the compound `O=C(CNCCN1CCOCC1)N1c2cccc3cccc(c23)N(C(=O)CNCCN2CCOCC2)C1c1cn(-c2ccccc2)nc1-c1cccc([N+](=O)[O-])c1`, the growth is 77.6%.

Turning to `O=Cc1cc2ccccc2nc1Oc1ccc(C(F)(F)F)cc1`, the growth is 83.7%.

Regarding `COc1ccc(C(=O)/C=C/c2cc3ccccc3n3nnnc23)cc1`, the growth is 92.1%.

Take `CN1CCN(C(=O)[C@]23CCC(C)(C)C[C@H]2C2=CC[C@@H]4[C@@]5(C)C/C(=C/c6cccnc6)C(=O)C(C)(C)[C@@H]5CC[C@@]4(C)[C@]2(C)CC3)CC1`: the growth was 34.5%.

For `CCN(CC)c1ccc(/C=N/NC(=O)CSc2nc3ccccc3c(=O)n2CCc2ccc(S(N)(=O)=O)cc2)c(O)c1`, the growth was 13.9%.

As for `CCCCCCNC(=O)Nc1ccc2cc3ccc(NC(=O)NCCCCCC)cc3nc2c1`, the growth was -24.8% (active).

Regarding `CCNC(=O)Oc1ccc(/C(=C(\C)c2ccccc2)c2ccc(OCCN(CC)CC)cc2)cc1`, the growth is 46.3%.

On to `CC/C(=C\c1ccc(OC)cc1)C(=O)c1ccc(OC)cc1`, for which the growth is 85.8%.

`CCc1ccc(CNc2ccc(N3CCOCC3)c(C(=O)O)c2)cc1`: the growth was 86.3%.

`Cc1ccc(NS(=O)(=O)c2ccc(-c3cnc(C4CC4)o3)cc2)cc1C(F)(F)F`: the growth is 55.1%.

Consider `C/C(=N\NC(=O)CSc1nc2ccccc2c(=O)n1CCc1ccc(S(N)(=O)=O)cc1)c1ccccn1`, for which the growth was 28.4%.

Turning to `C=C(CBr)[C@@H]1CC[C@]2(COC(C)=O)CC[C@]3(C)[C@H](CC[C@@H]4[C@@]5(C)CCCNC(C)(C)[C@@H]5CC[C@]43C)[C@@H]12`, the growth was 25.9%.

`COc1ccc(C(=O)Nc2cccc(C3CCc4c(cc(OC)c(OC)c4OC)O3)c2)cc1` (stereo not drawn): the growth is 15.8%.

For `N=C(N)c1ccc(OCCCCCCCCCCOc2ccc(C(=N)N)cc2)cc1`, the growth is -59.1% (active).

Consider `COc1cc2nc(-c3ccc(Cl)cc3)cc(OCCCN3CCOCC3)c2cc1OC`, for which the growth was 28.2%.

On to `Brc1ccc2[nH]cc(-c3cncn3CCc3ccccc3)c2c1`, for which the growth is 22.9%.
